Screens deposited in PubChem by National Center for Advancing Translational Sciences (NCATS).
Most compounds without a hit are left out; they make up all but 12% or so of the library.
JMJD2A Tudor = JMJD2A Tudor domain (human) inhibition. O75164. AlphaScreen JMJD2A-Tudor / H3K4me3 peptide binding. Potency, µM (doses to about 114 µM), for inactives: at the top dose activity change, negative = inhibition, actives largely listed as inhibitors. hit rate 4.4% among 390,000. AID 504339; also: % is scaled to controls: 0 for no effect and ±100 for the full control effect; nearly all actives have a fitted effect of over 50% in size
TDP1 block = inhibitors of human tyrosyl-DNA phosphodiesterase TDP1. Q9NUW8. recombinant TDP1, AlphaScreen DNA substrate cleavage. Potency, µM (highest dose often 130 µM), inactives show top-dose activity change, negative = inhibition, actives largely listed as inhibitors. hit rate 0.28% among 350,000. AID 485290; also: % is scaled to controls: 0 for no effect and ±100 for the full control effect; nearly all actives have a fitted effect of over 40% in size
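Recombinant E. coli-expressed Tdp1 (1 nM) preincubated with compound 15 min at RT, then 5'-biotin/3'-phosphotyrosine-FITC DNA substrate (15 nM) added for 5 min. AlphaScreen beads (10 ug/ml) added, 10 min RT; tyrosine-FITC cleavage read as signal loss.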
HP1b chromo inh = HP1-beta chromodomain-methylated histone interaction inhibition; P83916; AlphaScreen HP1-beta / biotin-H3K9me3 peptide binding; Potency, µM (titrated, usually from 114 µM), inactives show at the top dose activity change, negative = inhibition, most hits filed as inhibitors; hit rate 0.56% among 390,000; also: nearly all actives have a fitted effect of over 70% in size
Target sequence (P83916 whole entry, looked up): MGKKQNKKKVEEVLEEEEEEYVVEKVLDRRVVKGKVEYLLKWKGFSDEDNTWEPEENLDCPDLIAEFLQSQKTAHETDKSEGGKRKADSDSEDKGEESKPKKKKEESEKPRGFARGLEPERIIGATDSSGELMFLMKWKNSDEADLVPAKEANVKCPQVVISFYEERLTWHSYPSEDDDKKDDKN
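HP1-beta protein (50 nM final) preincubated 30 min at room temperature with biotinylated H3(1-18)K9me3 peptide (50 nM) in PBS pH 7.4, 0.01% Tween-20, then compound added for 30 min. AlphaScreen streptavidin donor/nickel chelate acceptor beads (10 ug/mL final), 30 min dark, luminescence read.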
BAZ2B block = inhibitors of human BAZ2B bromodomain; Q9UIF8; AlphaScreen BAZ2B-H3K14Ac peptide displacement; Potency, µM (titrated, usually from 114 µM), inactives show at the highest dose activity change, negative = inhibition, hits mostly inhibitors; hit rate 4.4% among 360,000; AID 504333; also: % is scaled to controls: 0 for no effect and ±100 for the full control effect; nearly all actives have a fitted effect of over 60% in size
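Complex of BAZ2B and biotin-H3K14Ac (50 nM apiece) forms over 30 min at RT, then faces library compounds up to 110 uM for another 30 min; AlphaScreen beads added, 20 min dark incubation, luminescence read.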
Sfp PPTase inh = blocks B. subtilis Sfp PPTase activity; Q9F4F7; Biochemical Sfp PPTase activity, qHTS; Potency, µM, inactives show largest response in the series, negative = inhibition, hits mostly inhibitors; hit rate 3.5% among 310,000;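 also: the enzyme is Sfp with the accession as filed and its product quenches rhodamine fluorescence; 0% = enzyme reaction without inhibitor and -100% = no enzyme wells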
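With Hepes-Na pH 7.6 buffer containing 10 mM MgCl2, Sfp (15 nM) modified BHQ-2-YbbR (12.5 uM) using rhodamine-CoA (5 uM). Two reads 30 minutes apart at 525/598 nm yielded each well's rate.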
G9a block = blocks human histone lysine methyltransferase G9a; Q96KQ7; Potency, µM (series often up to 102 µM), for inactives: top-dose activity, negative = inhibition, hits mostly inhibitors; G9a H3K9 monomethylation, AlphaScreen, 2 h; hit rate 8.8% among 350,000; also: % is scaled to controls: 0 for no effect and ±100 for the full control effect; nearly all actives have a fitted effect of over 75% in size
Target sequence (Q96KQ7 913-1193 limits assumed): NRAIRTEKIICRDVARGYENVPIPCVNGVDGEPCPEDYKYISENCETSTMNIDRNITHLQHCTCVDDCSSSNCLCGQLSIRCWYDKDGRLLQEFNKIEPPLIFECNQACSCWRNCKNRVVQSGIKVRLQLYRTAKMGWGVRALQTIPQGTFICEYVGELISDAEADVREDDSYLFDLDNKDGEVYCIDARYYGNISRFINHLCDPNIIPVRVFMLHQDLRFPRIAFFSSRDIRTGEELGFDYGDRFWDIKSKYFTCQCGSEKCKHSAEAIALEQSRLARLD
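Enzyme 20 nM + cpd, 15 min RT; add b-H3K9 pep 500 nM / SAM 20 uM; 2 h RT; anti-H3K9me1 Ab 0.5 ug/mL + SA donor / anti-rabbit acceptor beads 20 ug/mL each, 10 min; AlphaScreen read.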
Active calls of the source: *; ? = inconclusive; . = no result shown; [ ] = another dose, or the depositor's remark. Calls follow the shape of the dose curve; as a rule, active = well fitted curve in the direction sought with a large enough effect; inconclusive = small, poorly fitted or top-dose-only effect, or another doubt; inactive = no such curve, though single readings can be large; an effect the other way counts as inactive or inconclusive. Potency is read from the fitted curve at half-maximal effect.

SMILES	JMJD2A Tudor	TDP1 block	HP1b chromo inh	BAZ2B block	Sfp PPTase inh	G9a block
CCCCN1C=C(C(C)=O)C(=O)CC1	-3%	.	35%	.	.	.
CC(C)(C)c1ccc(NC(=O)c2ccccc2)c([N+](=O)[O-])c1	50µM*	10%	?	?	-15%	?
Cc1cc(SCC(=O)NCc2ccccc2)nc(=O)[nH]1	-6%	-3%	27%	3%	.	-2%[59 µM]
COc1ccccc1-c1nnc2n1N=C(C)CS2	56µM*	0%	34%	-3%	7%	20µM*
CCNC(=O)CCS(=O)(=O)c1ccc2ccccc2c1	-3%	8%	19%	-4%	?	7.1µM*
Cc1ccc2c(c1)c1c(n2C)C(=O)CCC1	16%	5%	63%	17%	-15%	12%[12.7 µM]
Clc1ccc(-n2ncc3c(NCc4ccco4)ncnc32)cc1	0%	3%	49%	-1%	18%	-44%[0.0925 µM]
Cc1cc(C)nc(N/N=C2/CCCC/C2=C\c2ccccc2)n1	-25%	8%	31%	-27%	5%	-2%
Cc1ccc(C=Nc2ccc(N(C)C)cc2)o1	45µM*	12%	?	.	?	1.3µM*
CCc1cccc(-n2c(=O)c3cccnc3n2CC(=O)Nc2ccc(OC)c(Cl)c2)c1	-7%	5%	44%	-1%	.	4%[59 µM]
CS(=O)(=O)N(CC(=O)NCc1ccco1)Cc1ccc(Cl)cc1	-25%	-2%	20%	-24%	28µM*	?
C=C(CN(C)C)C(=O)c1ccc(C)cc1C	79µM*	.	32µM*	.	.	.
OCCCc1nc2n(n1)C(c1ccccc1Cl)C=C(c1cccs1)N2 (centres undefined)	-33%	5%	24%	-25%	50µM*	?
Cc1ccc(CN2CCSc3ccc(C(=O)N4CCN(c5ncccn5)CC4)cc32)cc1	?	7%	-9%	-29%	50µM*	-25%[12.7 µM]
CN(Cc1ccccc1)C(=O)c1cc2cc(F)ccc2[nH]1	-8%	.	51%	-16%	9%	20%
CCN(CCCNS(=O)(=O)c1ccc2c(c1)CCN2C(C)=O)c1cccc(C)c1	22µM*	-1%	-20%	?	11%	?
COc1cccc(CN2CCC(N(CCc3ccccc3)Cc3ccccc3)CC2)c1OC	0.89µM*	-3%	?	50µM*	40µM*	8.9µM*
CCOC(=O)N1CCN(C(=O)CCS(=O)(=O)c2ccc3c(c2)CCN3C(=O)CC)CC1	-1%	8%	38%	-14%[57.1 µM]	11%	2%
O=C(NC1=C(Nc2ccc(Cl)cc2)C(=O)c2ccccc2C1=O)c1ccccc1	-3%[57.1 µM]	7%	?	?	56µM*	7.9µM*
CCOC(=O)c1c(NC(=O)COC(=O)Cc2c[nH]c3ccccc23)sc(C(=O)N(C)C)c1C	-34%	.	-11%	-10%	.	16%[0.501 µM]
CCN(CC)S(=O)(=O)c1ccc(O)c(C(=O)OCC(=O)NC23CC4CC(CC(C4)C2)C3)c1	-18%	1%	21%	.	.	.
COc1ccc(N2C(=O)c3ccccc3NC2(C)C)cc1	-9%	0%	22%	-15%	21%	-10%[59 µM]
O=C(NC(=S)N(CCO)Cc1ccccc1)c1ccc(S(=O)(=O)N2CCCC2)cc1	-2%[11.4 µM]	5%	9%	.	10%	4%
O=C1c2ccccc2NC(c2ccc(Br)o2)N1O (centres undefined)	79µM*	1%	15%	-36%	.	-40%[2.33 µM]
CCN(CCNC(=O)C1CCCN(Cc2nc(-c3ccc(OC)cc3)oc2C)C1)c1ccccc1 (centres undefined)	32µM*	12%	-42%	11µM*	?	-32%[12.7 µM]
SMILES	JMJD2A Tudor	TDP1 block	HP1b chromo inh	BAZ2B block	Sfp PPTase inh	G9a block
N#Cc1c(-c2cccs2)cc(-c2cccs2)[nH]c1=O	-3%	.	20%	-1%	-30%	8%
Cc1ccc(-n2c(Cc3cccc4ccccc34)n[nH]c2=S)c(C)c1	-35%	5%	18%	-35%	-1%	?
CCOC(=O)c1cnc(SCc2nc(N)nc(Nc3ccc(C)cc3)n2)nc1N	-15%[11.4 µM]	9%	55%	-11%	4%	18µM*
CC(=O)Nc1ccc(N2CCCC(C)C2)c([N+](=O)[O-])c1 (centres undefined)	?	6%	?	35µM*	15%	?
Cc1ccc(Cn2cc(S(=O)(=O)c3ccc(C(C)C)cc3)c(=O)c3cc4c(cc32)OCO4)cc1	-31%	3%	9%	-1%	?	45µM*
COc1ccc(NS(=O)(=O)c2ccc(N3CCCC3=O)cc2)cn1	-5%[11.4 µM]	4%	24%	-13%	16%	2%
O=C(Nc1ccc(Cl)cn1)c1cc2c(s1)-c1ccccc1OC2	25%	-9%	67%	6%	0%	.
O=C(COC(=O)c1ccncc1)Nc1cccc2ccccc12	-11%	0%	40%	.	.	.
COc1ccc(-n2c(=O)c3c4c(sc3n3c(SC(C)C)nnc23)COC(C(C)C)C4)cc1 (centres undefined)	-3%	2%	53%	-5%	.	-52%[59 µM]
COc1ccc(CNc2ncnc3ccc(-c4ccc(N(C)C)cc4)cc23)c(OC)c1	.	.	.	.	?	-1%[0.501 µM]
CN1CCN(c2ccccc2NC(=O)c2cc3c(s2)-c2ccccc2OC3)CC1	-12%	6%	25%	-34%	79µM*	-38%
CN(C)Cc1ccccc1-c1cc(NCc2cccs2)ncn1	.	.	.	.	5%	16%[0.501 µM]
CCN(CC)CCCn1c2c(c(SCC(=O)Nc3ccc(F)c(F)c3)nc1=O)CCC2	-1%	0%	28%	-5%	.	-43%
Cc1ccc(S(=O)(=O)N2CCN(C3CCN(Cc4ccccc4)CC3)CC2)cc1	2%	0%	25%	.	9%	4%[59 µM]
O=C1c2cccnc2C(=O)N1Cc1ccc(S(=O)(=O)NCc2ccco2)s1	-35%	7%	33%	79µM*	6%	3%
COc1cc(/C=N/NC(=O)c2ccc(N)cc2)ccc1OC(=O)c1cccc(C)c1	?	5%	-23%	?	-3%	-9%
CSCCC(NC(=O)c1ccccc1Cl)C(=O)N1CCN(c2ccccn2)CC1 (centres undefined)	-17%	.	11%	.	.	.
Cc1ccc(-c2c3c(nc4sc(C(N)=O)c(N)c24)CCCC3)o1	-18%[57.1 µM]	3%	13%	?	32µM*	45µM*
Cc1cc(C)n(C(=O)c2cc([N+](=O)[O-])cc([N+](=O)[O-])c2)n1	-36%	10%	-25%	?	-5%	71µM*
COC(=O)c1cc(S(=O)(=O)NCC2CCN(Cc3ccc(C)cc3)CC2)cn1C	-13%	-1%	4%[57 µM]	-2%	8%	2%[59 µM]
Cc1ccccc1/C=N/Nc1nc2ccccc2[nH]1	-17%	9%	12%	-29%	?	-40%
CSc1nnc(C)c(=O)n1COC(=O)/C=C/c1ccc2c(c1)OCO2	-22%	5%	16%	.	-18%	-46%
CCOC(=O)c1cc(-c2ccc(OC)cc2)n(CCC(=O)NC2CCN(Cc3ccccc3)CC2)c1C	?	4%	-33%	40µM*	6%	?
COc1cccc(/C=C2\SC(N3CCCC(C)C3)=NC2=O)c1OC (centres undefined)	-7%	.	21%	-17%	-10%	71µM*
